In PubChem BioAssay:

Legend:
[1] = biological target: Tumor necrosis factor receptor superfamily member 10B (Homo sapiens) (UniProt O14763); test: viability loss of caspase-8 NB7 cells with TRAIL – with/without TRAIL, luminescence panel, confirmation (AID 651596); settings: NB7 neuroblastoma + caspase-8, TRAIL sensitization, NB7 Caspase-8, with TRAIL, mean of runs, at 10 µM, stronger effect = higher value
[2] = as above; settings: NB7 neuroblastoma + caspase-8, without TRAIL, NB7 Caspase-8, without TRAIL, mean of runs, at 10 µM

Tumor necrosis factor receptor superfamily member 10B (Homo sapiens), sequence (O14763 whole entry, looked up): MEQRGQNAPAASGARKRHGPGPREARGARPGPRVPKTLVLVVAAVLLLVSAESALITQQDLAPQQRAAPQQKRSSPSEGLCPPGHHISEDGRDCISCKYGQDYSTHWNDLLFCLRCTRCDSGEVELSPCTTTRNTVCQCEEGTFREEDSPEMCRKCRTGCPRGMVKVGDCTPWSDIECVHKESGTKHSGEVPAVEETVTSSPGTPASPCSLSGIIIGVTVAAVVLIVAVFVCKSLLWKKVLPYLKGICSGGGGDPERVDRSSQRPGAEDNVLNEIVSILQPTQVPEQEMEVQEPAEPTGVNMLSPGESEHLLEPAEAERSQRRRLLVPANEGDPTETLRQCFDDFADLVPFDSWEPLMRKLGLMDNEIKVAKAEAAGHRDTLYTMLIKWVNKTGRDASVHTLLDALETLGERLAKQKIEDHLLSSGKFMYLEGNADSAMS

| Compound | activity [1] [%] | activity [2] [%] |
| --- | --- | --- |
| CCc1ccc(C(=O)Cn2ccsc2=N)cc1 | 66.5 | 66.6 |
| CCCCCCCCOC(=O)c1cc([N+](=O)[O-])c(Sc2ncnc3nc[nH]c23)c([N+](=O)[O-])c1 | 64.1 | 62 |
| COc1cccc(C(=O)Nc2nc3ccccc3[nH]2)c1 | 91 | 85.3 |
| C/C(=N\NC(=O)c1ccccc1F)c1cccc(NC(=O)c2ccc(C)cc2)c1 | 59.8 | 71.5 |
| CCc1cc2c(=O)[nH]c(-c3ccccn3)nc2s1 | 35.9 | 41 |
| CC(=O)Nc1sc2c(c1-c1nc3ccccc3s1)CN(C(C)C)CC2 | 38 | 73.8 |
| Cc1cc(C(=O)COC(=O)c2cccn2C)c(C)n1Cc1ccco1 | 54.5 | 39.2 |
| COc1cc2c3nnc(-c4ccc(F)cc4)c-3cn(Cc3ccc(C)cc3)c2cc1OC | 24.2 | 60.6 |
| CCOc1ccc2nc(NC(=O)c3cccc(N4C(=O)CCC4=O)c3)sc2c1 | 65.7 | 81.5 |
| Cc1ccc(/C(N)=N/OC(=O)c2ccc(C)cc2Cl)cc1 | 97.3 | 96.4 |
| CN(Cc1ccccc1)C(=O)c1ccc(Nc2nc(C(N)Cc3ccc(C(F)(F)F)cc3)cs2)nc1 (stereo not drawn) | 93 | 98.2 |
| Cc1cc2ncc(-c3ncc(C(F)(F)F)cc3Cl)cn2n1 | 45.7 | 41.9 |
| Cc1nc(-c2ccc(NC(=O)c3cccs3)cc2)cs1 | 83.1 | 83.7 |
| Cc1nc2sc(-c3ccccc3)cc2c(=O)[nH]1 | 74.1 | 73.8 |
| CSc1nnc(NC(=O)c2nc(S(=O)(=O)Cc3cccc(C)c3)ncc2Cl)s1 | 93 | 88.3 |
| FC(F)(F)c1cccc(CC2CN(Cc3ccccc3)Cc3ccccc3N2c2cc(Cl)cc(Cl)c2)c1 (stereo not drawn) | 1.05 | -5.7 |
| CC(=O)CSc1ccc(-c2nc3ccccc3[nH]2)cn1 | 92.1 | 92.5 |

| Compound | activity [1] [%] | activity [2] [%] |
| --- | --- | --- |
| CC(C)c1ccc(/C=N/NC(=O)c2c(Cl)cnn2C)cc1 | 80.1 | 71.3 |
| CCOC(=O)c1ccc(NC(=O)c2ccc(C)c(S(=O)(=O)N3CCOCC3)c2)cc1 | 79.3 | 69.1 |
| CCc1ccc(NC(=O)Nc2cccs2)cc1 | 59 | 45.9 |
| O=C(/C=C/c1ccc([N+](=O)[O-])cc1)Nc1ncc([N+](=O)[O-])s1 | 69.1 | 68.5 |
| O=C(CCl)N1c2ccccc2SCC1c1ccccc1 (stereo not drawn) | 99.4 | 98.9 |
| C=CCNC(=S)N/N=C/c1ccc(C(F)(F)F)cc1 | 18.5 | 8.22 |
| COc1cc(/C=C/c2nc3ccccc3c(=O)[nH]2)ccc1OC(F)F | 55.6 | 54.7 |
| COc1ccccc1N1CCN(c2ccc(-c3ccccc3)nn2)CC1 | 80.9 | 86.2 |
| Cc1ccc(-c2nc(NC(=O)c3nn(C)cc3[N+](=O)[O-])sc2C)cc1C | 98.1 | 99.1 |
| C/C(=N\Nc1nc2ccccc2[nH]1)c1cc2ccccc2o1 | 47.5 | 43.7 |
| COc1cccc(C=NNc2nnc(NN=Cc3cccc(OC)c3OC)c3ccccc23)c1OC | 83.2 | 75 |
| CN(C(=O)c1ccccc1)c1nc2ccccc2s1 | 84.3 | 72.3 |
| O=C(/C=C/c1ccco1)Nc1scc(-c2ccccc2)c1C(=O)O | 51.9 | 39.8 |
| Cc1ccc(-c2cc(C(=O)N/N=C/c3ccc([N+](=O)[O-])o3)c3ccccc3n2)o1 | 83.8 | 73.7 |
| COc1ccc(-c2cc3ccc(F)cc3cn2)cc1 | 66.5 | 58.9 |
| CC(C)C[C@H]1CNC(=S)N1C[C@H]1CCCN1C[C@H](Cc1ccccc1)N1C[C@H](Cc2ccc(O)cc2)N(CC2CCCCC2)C1=S | -0.175 | -1.23 |
| Nc1ccc(-c2cnc(-c3ccc(N)cc3)nc2)cc1 | 74.7 | 71.7 |
